# PfHsp90 set2: reduces growth (ATP signal) of yeast expressing P. falciparum Hsp90; S. cerevisiae expressing PfHsp90, BacTiter-Glo ATP, 48 h; yeast lacking PDR1 and PDR3 efflux regulators; inhibition, % at 9.4 µM; hit rate 0.32% among 310,000;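 active means every replicate shows inhibition above about 80%, whatever the replicate mean, limit read from the data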;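 further: 0% = DMSO neutral controls and 100% = 20 µM radicicol positive controls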
# tim10-1 inh: inhibits growth of tim10-1 mutant yeast; S. cerevisiae tim10-1 ts strain growth, BacTiter-Glo, 24 h; inhibition, % at 20 µM; hit rate 2.2% among 330,000; AID 463190;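 active means inhibition of at least 40%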;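 further: mutant grown at 25 °C; 0% = DMSO wells with yeast and 100% = wells holding no yeast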
# SKKanGAS inh: blocks kanamycin growth of S. pyogenes SKKanGAS strain; BacTiter-Glo, 6 h; hit rate 1.3% among 300,000; inhibition, % at 7.5 µM;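 active means mean replicate score, as percent of positive control median, at least 50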;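 further: strain carries kanamycin resistance gene driven by streptokinase promoter and grows in 40 µg/ml kanamycin; loss of luminescence reflects streptokinase promoter inhibition or plain growth inhibition; 0% = median of DMSO wells and 100% = positive control at its reference dose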
# TIM10 inh: growth inhibitors of TIM10 yeast strain; AID 463195; S. cerevisiae TIM10 strain growth, BacTiter-Glo luminescence, 24 h; hit rate 1.4% among 330,000; inhibition, % at 10 µM;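 active means inhibition of 40% or more at the single tested concentration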;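 further: wild-type TIM10 isogenic control strain grown at permissive 25 °C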
# tim23-1 inh: growth inhibitors of tim23-1 mutant yeast; AID 463212; hit rate 1.3% among 330,000; S. cerevisiae tim23-1 growth, BacTiter-Glo luminescence, 24 h; inhibition, % at 20 µM;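 active means growth inhibition of the mutant yeast at or above 50%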;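 further: temperature-sensitive mutant grown at 25 °C; plate controls were DMSO-treated mutant yeast for no effect and medium wells lacking yeast for full effect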
# V-ATPase pH: regulators of yeast V-ATPase proton transport | S. cerevisiae, pHLuorin cytosolic pH fluorescence | AID 504577 | response, % at 10 µM | hit rate 0.37% among 350,000; in the data active means response mostly above about 7.3%, no sharp cut-off; inactive means mostly below about 5.4%; further: actives read high
# Numbers without * were called inactive; / = not tested or not shown. The list is not random: actives were taken first. Their share in the collection is about 4.6%.
SMILES,PfHsp90 set2,tim10-1 inh,SKKanGAS inh,TIM10 inh,tim23-1 inh,V-ATPase pH
Cc1ccc(Cn2c(C(CO)Nc3nc(-c4ccc(F)cc4)cs3)nc3ccccc32)cc1 (stereo not drawn),-6,28,80*,19,9,0
C[C@@H]1CC[C@]2(C(=O)O)CC[C@]3(C)C(=CCC4[C@@]5(C)CC[C@H](O)[C@@](C)(C(=O)O)C5CC[C@]43C)C2[C@]1(C)O (stereo partly drawn),-12,-13,/,-8,-6,-3
NC(=O)Cn1c(=O)n(CCC(=O)Nc2ccc(F)cc2)c(=O)c2sccc21,5,-2,1,7,2,3
CCOc1ccccc1NC(=O)/C=C/c1ccccc1[N+](=O)[O-],-6,29,11,9,15,-5
CC1CCCN(S(=O)(=O)c2ccc(NC(=O)C3CC(=O)N(c4ccccc4)C3)cc2)C1 (stereo not drawn),5,18,-6,-1,19,14*
O=C(Cc1ccc(Br)cc1)Nc1nc2ccccc2[nH]1,-5,2,57*,-9,-7,-3
Fc1ccc(N2CCN(Cc3cn[nH]c3-c3ccccc3)CC2)cc1,31,12,52*,9,2,1
CC1(C)N=C(SCC(=O)Nc2ccc(Cl)cc2Cl)C(c2ccccc2)=N1,99*,22,3,12,20,-4
COc1ccc(S(=O)(=O)N2CCCC2CNC(=O)C(=O)NCc2ccccc2Cl)cc1 (stereo not drawn),4,17,-12,7,16,10
CC[C@@H]1C/C=C\Cc2ccccc2[C@@H](C(=O)C[C@H](O)CC(C)=O)OC1=O,11,9,/,-4,6,-3
CC(C)/C(=N/Nc1ccccc1[N+](=O)[O-])c1ccccc1,3,14,56*,-11,21,0
CC(=O)N1CCOc2ccc(S(=O)(=O)N3CCC(C(=O)NCc4ccc(C)cc4)CC3)cc21,12,5,5,4,-2,-1
Cc1ccc(C)c(S(=O)(=O)/N=C2\C=C(NS(=O)(=O)c3ccccc3)C(=O)c3ccccc32)c1,-4,28,107*,22,45,-1
CCN(CC)c1ccc(C(NC(=O)C(C)C)c2ccc3cccnc3c2O)cc1 (stereo not drawn),/,/,/,/,/,0
Cc1cccc(C)c1NC(=O)CNC(=O)CNC(=O)c1ccc2c(c1)OCO2,-12,-30,0,8,-11,-2
CCOC(=O)C1=Nc2ccccc2C1=[N+]=[N-],122*,14,103*,-29,36,3
COc1cccc(-c2coc3c(C)c4oc(=O)c(CC(=O)O)c(C)c4cc23)c1,-6,1,17,24,12,-2
O=C(OCC(=O)N1CCCC1=O)c1nc(Cl)c(Cl)c(Cl)c1Cl,-8,-16,-3,-16,6,-2
CCN(CC)c1nc(C(F)(F)F)nc2c1nnn2Cc1ccccc1,-1,-6,58*,-10,26,-1
O=C(CC1C(=O)NCCN1C1CCCC1)NCc1cccc(OC(F)(F)F)c1 (stereo not drawn),2,3,-5,-8,6,0
CCCCn1c(-c2ccco2)nc2oc3ccccc3c(=O)c2c1=O,8,21,50*,19,37,2
CC1C(=O)C(C)C(c2cc(Cl)ccc2O)NC1c1cc(Cl)ccc1O (stereo not drawn),13,27,74*,-5,37,0
CCOC(=O)c1c(S(=O)(=O)N2CCN(c3ccc(C(C)=O)cc3)CC2)c(C)n(C)c1C,13,26,4,14,11,0
COc1ccc(-c2oc(NC(=O)CSc3ncn[nH]3)c(C#N)c2-c2ccc(OC)cc2)cc1,-22,-3,70*,-25,-11,-3
O=C(Nc1nc(-c2ccccn2)cs1)c1ncc(Cl)c(Cl)c1Cl,110*,30,98*,-13,-34,-1
SMILES,PfHsp90 set2,tim10-1 inh,SKKanGAS inh,TIM10 inh,tim23-1 inh,V-ATPase pH
CC(C)(C)C1CCC2(CC1)C(C#N)=C(SCC(=O)Nc1ccccc1)NC(=O)C2C#N (stereo not drawn),11,40,68*,11,41,0
Cc1ccsc1/C=C/c1ccc2ccccc2n1,-2,16,10,3,14,0
CC(C)(C)c1ccc(C(=O)N/N=C/c2ccccn2)cc1,-9,-42,63*,15,24,2
O=C(O)COc1ccccc1C(Nc1ccccn1)c1cc(Cl)c2cccnc2c1O (stereo not drawn),11,17,-3,-3,9,-3
CN(CC(=O)Nc1cccc(C(F)(F)F)c1)C1=NS(=O)(=O)c2ccccc21,-7,-3,/,-11,12,13*
CC(C)CCNC(=O)c1onc(CSc2nc3ccccc3[nH]2)c1C(=O)NCCC(C)C,2,23,11,8,12,-5
CCOC(=O)c1cnc(-n2nc(C)cc2C)nc1Nc1ccc(OC)cc1,-11,13,66*,20,45,6
COc1cc([N+](=O)[O-])cc(/C=N/NC(=O)C(C)Nc2ccccc2C)c1O (stereo not drawn),3,8,8,6,6,0
CN(CC(=O)Nc1ccccc1C(=O)NC1CC1)Cc1ccc(N(C)C)cc1,-1,-13,/,4,-3,-4
CC(C)(C)NC(=O)NC(=O)COC(=O)c1cccc(S(=O)(=O)N2CCCCC2)c1,17,10,2,-4,-4,3
Cc1cc(C)cc(NC2=NCC(=O)N2Cc2ccccc2)c1,9,6,0,5,20,6
COc1ccc(/C=N/Nc2cc(C)nc(-n3nc(C)cc3C)n2)c(OC)c1,-22,7,103*,4,2,-4
F[B-](F)(F)c1cc2cc(Br)ccc2s1,117*,/,/,/,/,2
Cc1cc(C(=O)Nc2ccc([N+](=O)[O-])cn2)cs1,-2,16,17,8,24,0
Nc1nnc(Sc2ccc(Cl)cc2[N+](=O)[O-])s1,23,15,-5,3,-2,9
COC(=O)c1sc(-c2ccc(C(C)(C)C)cc2)cc1NC(=O)c1ccccc1C(=O)O,-19,27,54*,18,35,2
CC(C)[C@@H](C(=O)NC1CCCC1)N1C(=O)N2CCc3c([nH]c4ccccc34)[C@@]2(C)C1=O,-16,26,68*,14,26,-1
Oc1ccc(Nc2nc(-c3ccc4ccccc4c3)cs2)cc1,-36,38,53*,39,43,0
CCOC(=O)c1c(NC(=O)c2cccs2)sc(CC)c1-c1cccs1,20,18,60*,12,20,1
Oc1ccc(Br)cc1/C=N/Nc1ncc(-c2ccccc2)cn1,-12,18,83*,18,6,5
CN(C)CCCN(C(=O)c1ccc(S(=O)(=O)N2CCc3ccccc3C2)cc1)c1nc2c(F)cccc2s1,-8,35,12,18,4,8
COc1ccc(CCNc2nc(-c3ccccn3)cs2)cc1OC,25,-6,75*,16,-6,4

# Source: PubChem (several laboratories)
